Reference: PubChem BioAssay AID720518 (National Center for Advancing Translational Sciences (NCATS), 2013)
Results filed as inconclusive are left out. Entries that show only a call come without a potency. Calls of active or inactive are those of the source. Calls follow the shape of the full dose curve.

assay: qHTS for Inhibitors of Cell Surface uPA Generation: Wild-type Protective Antigen (WT-PrAg) Counterscreen for Cherry-picked Compounds; conditions: cells, WT protective antigen toxicity counterscreen; series mostly up to 115 µM
Potency is read from the fitted curve at half-maximal effect.

Row | Compound | Potency
1 | COc1ccc(NC(=O)Nc2nnc(N3CCCCC3C)s2)cc1OC (stereo not given) | inactive
2 | Cc1nc(NC(=O)COC(=O)CCc2ccccc2)c(Cl)cc1Cl | inactive
3 | C[C@H](CO)N1C[C@H](C)[C@@H](CN(C)C(=O)Nc2ccccc2)Oc2c(NS(=O)(=O)c3ccccc3)cccc2C1=O | inactive
4 | COc1cc(C2NC(=O)NC(C)=C2C(=O)OCC2CCCCC2)ccc1O (stereo not given) | inactive
5 | CCCCN(CC(=O)NCc1ccc(F)cc1)C(=O)c1ccco1 | inactive
6 | Cc1cccc(-c2nc(CS(=O)CC(=O)NCc3cccs3)c(C)o2)c1 (stereo not given) | inactive
7 | N#C/C(N=Nc1ccccc1O)=N\Nc1ccccc1O | inactive
8 | Cc1ccc(NC(=O)C(C)S)cc1 (stereo not given) | inactive
9 | CCN(CC)S(=O)(=O)c1ccc(C(=O)Nc2cccc(C)c2)cc1 | inactive
10 | CC(=O)Nc1ccc(NC(=O)CCCCCN2C(=O)c3ccccc3C2=O)cc1 | inactive
11 | CCOC(=O)Oc1c(OC)cc(C(=O)O[C@@H]2C[C@@H]3CN4CCc5c([nH]c6cc(OC)ccc56)[C@H]4C[C@@H]3[C@H](C(=O)OC)[C@H]2OC)cc1OC | inactive
12 | Cc1cc(C(=O)NP(=O)(N2CCOCC2)N2CCOCC2)c(C)n1C1CC1 | inactive
13 | CCCCCOC(=O)C1=C(C)NC(=O)NC1c1ccccc1 (stereo not given) | inactive
14 | CNC(=O)[C@@H]1CCC(=O)N1 | inactive
15 | CC(C)(C)OC(=O)C[C@@H]1C/C=C\C[C@@H](CC(=O)N(CCO)Cc2ccccc2)C(=O)N[C@H](Cc2c[nH]c3ccccc23)COC1=O | inactive
16 | COc1ccc(CCNC(=O)CSc2nc(N)c3c(C)c(C)oc3n2)cc1OC | inactive
17 | CC(C)(C)n1ncc2c(=O)n(Cc3ccc(Cl)cc3)cnc21 | inactive
18 | COc1ccc(-n2ncc3c(=O)n(CC(=O)NC(C)C)cnc32)cc1 | inactive
19 | O=C(Nc1ccc(S(=O)(=O)N2CCOCC2)cc1)c1cc(-c2ccccc2O)n[nH]1 | inactive
20 | CC(O)[C@H]1CNC(=O)C(=O)N1CCc1cccc(F)c1 (stereo not given in full) | inactive

Row | Compound | Potency
21 | Cc1ccnc(NC(=O)CCNS(=O)(=O)c2ccc(C)c(C)c2)c1 | inactive
22 | Cn1c(=O)c(=O)n(C)c2cc(S(=O)(=O)CCC(=O)Nc3ccc(F)cc3)ccc21 | inactive
23 | CC(=O)c1ccc(NC(=O)Nc2ccc(Br)cc2C)cc1 | inactive
24 | O=S(=O)(NCC(c1cccnc1)N1CCOCC1)c1ccccc1 (stereo not given) | inactive
25 | O=C(c1ccccn1)C1CCCN(Cc2cn[nH]c2-c2cc3ccccc3o2)C1 (stereo not given) | inactive
26 | Cc1ccc(S(=O)(=O)N2CCOCC2)cc1C(=O)OC1CCOC1=O (stereo not given) | inactive
27 | CCCCCN(C(=O)CCC(=O)OCCOc1cccc(Cl)c1)c1c(N)n(CCCC)c(=O)[nH]c1=O | inactive
28 | Cc1nc(SCc2nc3ccccc3[nH]2)c2oc3cc([N+](=O)[O-])ccc3c2n1 | inactive
29 | CC(C)N1CCc2c(sc(NC(=O)CCc3ccccc3)c2C(N)=O)C1 | inactive
30 | CCc1nnc(NC(=O)CSc2nnnn2-c2cccc(C(C)=O)c2)s1 | inactive
31 | CCN(CC)CC(=O)Nc1sc2c(c1C(=O)c1ccccc1OC)CCC2 | 9.27 µM (active)
32 | COc1ccccc1N=Nc1c(C)[nH]n(-c2ccccc2)c1=O | inactive
33 | O=C(Nc1c(C(=O)O)oc2ccc(Br)cc12)c1ccccc1 | inactive
34 | O=C(NCCc1ccccc1)C1CCC(=O)N(Cc2cccc(C(F)(F)F)c2)C1 (stereo not given) | inactive
35 | Cc1oc2c(Cl)c(Cl)c(O)c(CN(C)C)c2c1C(=O)c1ccc(Cl)cc1 | inactive
36 | COc1cccc(NC(=S)NCc2ccc3c(c2)cc(C)n3C)c1 | inactive
37 | CCOC(=O)C1(CC2CCCCO2)CCN(Cc2nccn2-c2cccc(C)c2)CC1 (stereo not given) | inactive
38 | C[C@H]1CN([C@@H](C)CO)C(=O)c2cc(NS(=O)(=O)c3ccc(Cl)cc3)ccc2O[C@@H]1CN(C)CC1CCCCC1 | inactive
39 | CCCCNC(=O)c1cc2c(-c3ccc(Cl)cc3)nn(C)c2s1 | inactive
40 | COc1cc(/C=N/NC(=O)Cc2csc(C)n2)ccc1OCC(C)C | inactive
